Source: PubChem BioAssay AID624481 (The Scripps Research Institute Molecular Screening Center, 2012)
Values without a mark were called inactive. Calls of active or inactive are those of the source. No stated cut-off is given here; in the data, active means inhibition above about 50%; inactive means the rest.

Target: Prolyl endopeptidase-like (Mus musculus) (UniProt Q8C167)
Assay: purified PREPL inhibitors, PREPL inhibitor project, biochemical, gel-based competitive ABPP, fluorescence, HTS hits (AID 624481)
Details: at 20 µM, stronger effect = higher value

Sequence of Prolyl endopeptidase-like (Mus musculus) (Q8C167 whole entry, looked up): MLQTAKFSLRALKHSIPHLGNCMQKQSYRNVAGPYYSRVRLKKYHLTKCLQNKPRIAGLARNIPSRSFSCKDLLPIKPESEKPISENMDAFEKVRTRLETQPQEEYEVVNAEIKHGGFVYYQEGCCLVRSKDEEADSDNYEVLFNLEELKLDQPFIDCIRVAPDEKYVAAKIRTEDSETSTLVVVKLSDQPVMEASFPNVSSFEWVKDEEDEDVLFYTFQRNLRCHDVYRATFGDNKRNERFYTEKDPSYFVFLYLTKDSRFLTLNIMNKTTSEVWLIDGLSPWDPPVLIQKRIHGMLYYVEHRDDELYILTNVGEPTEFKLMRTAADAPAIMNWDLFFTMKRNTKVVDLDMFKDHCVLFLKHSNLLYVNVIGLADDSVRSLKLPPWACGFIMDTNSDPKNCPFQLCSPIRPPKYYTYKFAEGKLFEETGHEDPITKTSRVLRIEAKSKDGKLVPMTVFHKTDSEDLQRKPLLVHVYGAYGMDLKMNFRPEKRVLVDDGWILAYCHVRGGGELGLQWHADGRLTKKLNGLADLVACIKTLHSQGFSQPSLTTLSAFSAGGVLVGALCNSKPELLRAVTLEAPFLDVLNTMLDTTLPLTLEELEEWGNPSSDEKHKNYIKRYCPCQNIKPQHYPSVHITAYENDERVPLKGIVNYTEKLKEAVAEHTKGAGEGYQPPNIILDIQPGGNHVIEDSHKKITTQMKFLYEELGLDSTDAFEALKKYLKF

Compound | inhibition
NC(=O)[C@H]1CC2(CC(c3cccc(NC(=O)COc4ccc(Cl)cc4)c3)=NO2)CN1C(=O)Cc1ccc([N+](=O)[O-])cc1 (some centres not stated) | -114%
Nc1[nH]n2c(=O)c3c(nc2c1N=Nc1ccccc1)CCCC3 | 1%
CCN1CCCC1CNC(=O)c1ccc2c(c1)NC(=O)/C(=C\c1ccc(OC)c(OC)c1)S2 (configuration not stated) | 3%
O=C(C1=C[C@@H](c2ccc(C(F)(F)F)cc2)C[C@@H](OCc2ccc(CO)cc2)O1)N1CCN(Cc2ccc3c(c2)OCO3)CC1 | -49%
CCN1/C(=C\c2ccc3ccccc3[n+]2CC)Sc2cc(C)ccc21 | 50% (active)
CSc1ccc2c(c1)N(CCC1CCCCN1C)c1ccccc1S2 (configuration not stated) | -53%
Cc1ccc(OCC(=O)Nc2ccc(N3CCN(C(=O)c4ccco4)CC3)cc2)cc1C | 44%
CCN1/C(=C/c2ccc3cc(C)ccc3[n+]2CC)Sc2ccccc21 | 98% (active)
CCC[C@@H](CN1CCC[C@H]1CN1C(N)=NC[C@H]1C(C)C)N1C[C@@H](Cc2ccccc2)N(CCCC2CCCC2)C1=N | -46%
CN1CCN(C(=O)C2=C[C@@H](c3ccc4c(c3)OCO4)C[C@@H](OCc3ccc(CO)cc3)O2)CC1 | -46%
C#CCOCCOCCOCCNc1nc(N2CCN(C(=O)CCCCCCCCCCNC(=O)[C@H]([C@@H](C)CC)n3cc(CCCCN=C(N)N)nn3)CC2)nc(N2CCN(C(=O)CCCCCCCCCCNC(=O)[C@H](CO)n3cc(CCCCCN)nn3)CC2)n1 | -38%
CCCCCCCCCCCCCCCC[N+](C)(C)CCN(Cc1ccc(OC)cc1)c1ncccn1 | 81% (active)
CCC[C@@H](CN1CCC[C@H]1CN1C(N)=NC[C@@H]1Cc1ccccc1)N1C[C@@H]([C@H](C)CC)N(CCCC2CCCC2)C1=N | 9%
CNC(=S)N1N=C(c2ccc(C)cc2)CC1c1ccc(N(C)C)cc1 (configuration not stated) | -85%
CN(C)S(=O)(=O)c1cccc(-c2csc(=Nc3ccccc3)n2CCCN2CCOCC2)c1 | -41%
COc1cccc2cc(C(=O)C3=C(O)C(=O)N(CCN4CCOCC4)C3c3ccc(C(C)(C)C)cc3)oc12 (configuration not stated) | -36%
Nc1cc([N+](=O)[O-])cc2oc(-c3ccccc3)cc12 | -25%
COc1cc2c(cc1OC)C(Cc1ccc(O)c(Oc3ccc(C[C@H]4c5cc(OC)c(OC)cc5CCN4C)cc3)c1)N(C)CC2 (some centres not stated) | 66% (active)
O=C(CSc1ccccc1F)Nc1ccc(N2CCOCC2)cc1 | -55%

Compound | inhibition
C[C@H]1CN([C@@H](C)CO)C(=O)c2cccc(NS(=O)(=O)c3ccc(Cl)cc3)c2O[C@@H]1CN(C)CC1CCCCC1 | -24%
CCOc1ccc2[nH]c3c(N4CCc5ccccc5C4)ncnc3c2c1 | 1%
CN1CCN(c2ccc(NC(=O)COc3cccc4ccccc34)cc2)CC1 | 15%
CCN1/C(=C/c2ccc3ccc(C)cc3[n+]2CC)Sc2ccccc21 | -19%
CCc1ccc(CNc2ccc3c(c2)ncn3C(C)(C)C)cc1 | -36%
Cc1ccc2nc3c(cc(C(=O)NCCc4ccccc4)c(=N)n3CCCN3CCOCC3)c(=O)n2c1 | -43%
COc1cc(-c2nnc3sc(Cc4ccc(Cl)cc4)nn23)cc(OC)c1OC | 14%
CCN(CC)c1ccc2cc(C(N)=O)c(=NNC(=O)c3ccncc3)oc2c1 | -14%
CCC(=O)c1ccc2c(c1)N(CCCN(C)C)c1ccccc1S2 | 9%
Cc1cccc(OCC(=O)Nc2ccc(N3CCN(C(=O)c4ccccc4)CC3)cc2)c1C | -8%
O=C(CSc1cccc(C(F)(F)F)c1)Nc1ccc(N2CCOCC2)cc1 | -35%
Cc1sc2ncnc(NN=Cc3ccccc3O)c2c1C | -89%
CCCCNc1c(-c2ccc(SC(C)CC)cc2)nc2cnccn12 (configuration not stated) | -22%
CC[C@@H](C)[C@@H]1CN([C@@H](C)CN2CCC[C@H]2CN2C(N)=NC[C@H]2C(C)C)C(=N)N1CCc1ccc(Cl)c(Cl)c1 | -48%
CN(C)c1nc(-c2ccccn2)nnc1-c1ccccc1 | -28%
C(=NNc1nc2ccccc2[nH]1)c1c[nH]c2ccccc12 | 36%
COc1ccc(C(=O)c2coc3ccc(O)c(CN4CCOCC4)c23)cc1 | -78%
O=C1c2ccccc2C(=O)c2c1cccc2N1CCN(C/C=C/c2ccccc2)CC1 | -116%
